Cruzain Triton: qHTS Assay for Promiscuous and Specific Inhibitors of Cruzain (with detergent). Cruzipain (Trypanosoma cruzi), P25779. 200,000 tested, 0.43% active. purified cruzain, Z-FR-AMC fluorescence, 0.01% Triton. Potency, µM, actives largely listed as inhibitors; also: nearly all actives have a fitted effect of over 40% in size
Target sequence (P25779 123-467 limits assumed): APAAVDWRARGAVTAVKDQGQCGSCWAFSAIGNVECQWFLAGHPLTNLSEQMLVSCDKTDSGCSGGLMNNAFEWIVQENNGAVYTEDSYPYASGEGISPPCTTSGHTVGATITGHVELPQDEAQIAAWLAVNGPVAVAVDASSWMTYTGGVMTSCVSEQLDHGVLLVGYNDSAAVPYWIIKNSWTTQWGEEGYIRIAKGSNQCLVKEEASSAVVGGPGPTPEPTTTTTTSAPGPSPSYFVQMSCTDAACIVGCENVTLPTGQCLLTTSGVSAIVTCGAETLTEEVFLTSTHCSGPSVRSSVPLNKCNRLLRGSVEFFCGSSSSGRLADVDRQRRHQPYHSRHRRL
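Purified cruzain (1.5 nM final) was preincubated with compounds for 15 min at room temperature in 100 mM sodium acetate pH 5.5, 5 mM DTT, 0.01% Triton X-100. Reaction started with 2 uM Z-FR-AMC; AMC fluorescence change over 60 s gave activity.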
Cruzain inh noDet: qHTS Assay for Promiscuous and Specific Inhibitors of Cruzain (without detergent); Potency, µM, usual class: inhibitors; 200,000 tested, 2.3% active; Cruzipain (Trypanosoma cruzi), P25779; purified cruzain, Z-FR-AMC fluorescence, no detergent; also: nearly all actives have a fitted effect of over 40% in size
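Detergent-free condition (0.00005% Triton X-100) in acetate buffer pH 5.5 with DTT. 1.5 nM enzyme and compound were pre-mixed 15 min, then 2 uM Z-FR-AMC substrate added; reaction progress from fluorescence change between first and third reads (60 s).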
Of the large screens only hits and unclear results are named; the others gave an inactive call. A selection: hits, their analogues and other compounds. The true share with any hit is near 2.4%. Calls follow the shape of the dose curve; as a rule, active = well fitted curve in the direction sought with a large enough effect; inconclusive = small, poorly fitted or top-dose-only effect, or another doubt; inactive = no such curve, though single readings can be large; an effect the other way counts as inactive or inconclusive.

CC(/C=C(\NC(=O)c1ccccc1)C(=O)N=Nc1c(O)[nH]c2ccc(C)cc12)=C\c1ccccc1	Cruzain inh noDet 25µM
C=CCn1c(SCC(=O)Nc2sc3c(c2C#N)CCC3)nnc1C1COc2ccccc2O1 (configuration not stated)	Cruzain inh noDet 32µM
COc1ccc(CNC(=O)CCCN2C(=O)COc3ccc(C)cc32)cc1	Cruzain inh noDet inconclusive
COC(=O)C(C)Sc1nc2c([nH]c3ccccc32)c(=O)n1-c1ccc(OC)cc1 (configuration not stated)	none
O=C(Nc1ccccc1-c1nc2ccccc2[nH]1)c1ccc(S(=O)(=O)N2CCCCC2)cc1	Cruzain inh noDet 10µM
COc1ccc(-c2n[nH]c3c2cnc2ccc(F)cc23)cc1	none
COc1ccc2nc(N3C(=O)/C(=C/c4ccccc4)NC3=S)sc2c1	Cruzain inh noDet 13µM
O=C(CCc1nc(-c2cccs2)no1)Nc1cccc([N+](=O)[O-])c1	none
CCS(=O)(=O)c1ncc(N(Cc2ccco2)Cc2ccccc2F)c(C(=O)Nc2cccc(Cl)c2)n1	Cruzain inh noDet 20µM
CCOc1ccc(CCNC(=O)CN2N=C(c3ccccc3)CCC2=O)cc1OCC	none
NNC(=O)c1ccc[n+](CCc2ccccc2)c1	none
COc1ccccc1CNC(=O)c1nnn(CC(=O)Nc2c(C)cccc2C)c1N	none
COc1ccc(NC(C)C(=O)N/N=C/c2ccccc2OCc2cccc(Br)c2)cc1 (configuration not stated)	Cruzain inh noDet inconclusive
COc1ccc(CCNCc2c(C(=O)O)c(C)n(Cc3c(F)cccc3Cl)c2C)cc1OC	none
Cc1ccc(N2CCN(C(=S)c3ccc(N(C)C)cc3)CC2)cc1	Cruzain inh noDet 20µM
COc1ccc(C(=O)NC(=S)N2CCCCC2)cc1[N+](=O)[O-]	none
Cc1ccc2[nH]c(=O)c(CN(Cc3nnnn3Cc3ccccc3)C3CCCC3)cc2c1	none
Cc1ccc(S(=O)(=O)N(CC(=O)N=Nc2c(O)[nH]c3ccccc23)c2cccc(C)c2)cc1	none
COc1ccc(Nc2oc(-c3ccc(COc4ccccc4)o3)nc2C#N)cc1	Cruzain inh noDet inconclusive
O=C(Nc1ccc(N2CCCC2)c(Cl)c1)c1cccc(-c2cc3ccccc3oc2=O)c1	Cruzain inh noDet 4µM
Cc1cccc(C(=O)N=c2c(C#N)cc3c(=O)n4cccc(C)c4nc3n2Cc2ccco2)c1	Cruzain Triton 8.91µM, Cruzain inh noDet 15.8µM
O=C(O)c1cc(Cl)cc(Cl)c1	none
CCN(C(=O)NCc1noc2ccccc12)c1cc(C)ccc1C	none
COc1ccc(/C=N/n2cc(-c3ccccc3)nc2N)cc1	Cruzain inh noDet inconclusive
Cc1c(Cl)cccc1N/C(SCC(=O)N1CCCCCC1)=C(/C#N)c1nc2ccccc2s1	Cruzain inh noDet 10µM
Cc1cc(C(=O)COC(=O)CC2Sc3ccccc3NC2=O)c(C)n1-c1ccccc1 (configuration not stated)	Cruzain inh noDet inconclusive
COC1=C(C(=O)c2ccccc2)C(=O)C2(CC=C(C)C)C[C@H](C(=O)OCC(F)(F)F)C(C)(C)[C@@]1(CC=C(C)C)C2=O (tested in a mixture with another compound)	none
CC(C)CCNC(=O)Nc1ccc2c(c1)N(Cc1ccccc1)C(=O)c1ccccc1S2	Cruzain inh noDet inconclusive
CCOC(=O)C(C)Sc1nc(-c2ccccc2)ccc1C#N (configuration not stated)	none
Cc1ccccc1NC(C)C(=O)N/N=C/c1ccccc1OCc1cccc(Br)c1 (configuration not stated)	Cruzain inh noDet 32µM
COc1cc2nc(NC(=O)c3ccc(S(=O)(=O)N4CCc5ccccc54)cc3)sc2cc1OC	none
CC(Oc1ccccc1)C(=O)N1CCN(Cc2cc(=O)n3nc(-c4ccccc4Cl)sc3n2)CC1 (configuration not stated)	none
O=C(c1cccn2c(=O)c3cc(Cl)ccc3nc12)N1CCN(c2ccccc2F)CC1	none
Cc1ccccc1Nc1sc(C(=O)c2ccc3c(c2)OCO3)c(N)c1S(=O)(=O)c1ccccc1	Cruzain inh noDet 7.9µM
CCOc1ccccc1-c1nc(C(N)=O)c2c(n1)n(-c1ccc3c(c1)OCO3)c(=O)n2C	none
COC(=O)C1=C(C)N=c2s/c(=C/c3cccs3)c(=O)n2C1c1cccs1 (configuration not stated)	none
CC(=O)N1CCN(c2nc(-c3ccco3)c3c(c2C#N)CC(C)(C)SC3)CC1	Cruzain inh noDet inconclusive
CC(C)(C)NCC(O)c1ccccc1Cl (configuration not stated)	none
CCOc1cc(/C=N/N=C(/N)c2nonc2N)cc(Br)c1OCc1ccc(Cl)cc1	Cruzain inh noDet 3.98µM
O=C(Nc1cccc2ccccc12)NC1CCCc2ccccc21 (configuration not stated)	Cruzain inh noDet 13µM
CN(C)S(=O)(=O)c1ccc(C(=O)Nc2nnc(SCc3cccc(F)c3)s2)cc1	Cruzain inh noDet 3.98µM
CCc1nnc(NC(=O)c2oc3cc(C)c(C)cc3c2C)s1	Cruzain inh noDet 13µM
